Screening results (PubChem)
Hits are enriched below; roughly 1.6% of the tested compounds scored in any of these assays.
KCNQ2 enhance – potentiators of rat KCNQ2 potassium channel. Potassium voltage-gated channel subfamily KQT member 2 (Rattus norvegicus), O88943. CHO-K1 KCNQ2, FluxOR thallium flux fluorescence; stronger effect = higher value. B-score at 10 µM. actives 0.54% (n = 310,000);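 active = fluorescence ratio B-score at least 3 SD of library B-scores, with initial fluorescence B-score within 3 of them, cut at about 5.3 in these data; same plate scores as AID 2156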;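 also: B-score of peak minus minimum over baseline fluorescence ratio after K+ and Tl+ stimulus; positive B-score means potentiation of KCNQ2 with more thallium influx and brighter signal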
KCNQ2 block – rat KCNQ2 potassium channel inhibitors, primary screen, cell-based, CHO-K1, FluxOR thallium flux, B-score; 20 min; stronger effect = lower value; B-score at 10 µM; AID 2156, 2009; Potassium voltage-gated channel subfamily KQT member 2 (Rattus norvegicus), O88943; actives 1.1% (n = 310,000);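 active = fluorescence ratio B-score at most minus 3 library SDs, with starting brightness B-score within 2 library SDs, cut at about -5.5 in these data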
Kir21 conf inh – mouse Kir2.1 channel blockers, retest, confirmation, cell-based, FluxOR thallium flux, duplicate; shares compounds with KCNQ2 enhance; Kir2.1-expressing cells, FluxOR thallium flux fluorescence; stronger effect = lower value; Tl flux remaining, % of negative control (stronger effect = lower value), % at 10 µM; actives 41% (n = 2,300);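 active = Primary-screen hit whose thallium flux fell at least 3 control SD below untreated wells in both duplicates, with normal baseline fluorescence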;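 also: 0% = blank wells without stimulus and 100% = stimulated no-compound controls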
HEK293 ctr – alters thallium flux in parental HEK293 cells, Kir2.1 counter-screen; FluxOR signal as % of negative control (100 = no effect), % at 10 µM; shares compounds with KCNQ2 enhance; actives 19% (n = 2,300); AID 2105; FluxOR thallium flux fluorescence; 0% = unstimulated blank wells;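 active = dye signal at least 3 control SD above or below untreated wells in both duplicates, raw fluorescence within 3, either direction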;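 also: percent is based on the flux ratio of peak minus minimum fluorescence over baseline F0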
CHO-K1 ctr – nonspecific thallium flux increase in parental CHO-K1, confirmation, counter-screen for KCNQ2 potentiator project, cell-based, FluxOR thallium flux, duplicate; actives 43% (n = 1,200); activity increase over 3SD of controls, % at 10 µM; shares compounds with KCNQ2 enhance; parental CHO-K1 cells, FluxOR thallium flux fluorescence; zero = vehicle mean+3SD, 100% = vehicle-minus-blank window;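 active = signal rise of at least 3 SD above the untreated control mean, in both duplicate wells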;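 also: counter screen of KCNQ2 potentiator hits so any rise reflects channel-independent effects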
KCNQ1 pot spec – human KCNQ1 channel potentiation off-target, confirmation, selectivity assay for KCNQ2 potentiator project, cell-based, CHO, FluxOR thallium flux; shares compounds with KCNQ2 enhance; CHO KCNQ1 stable, FluxOR thallium flux fluorescence; beyond 3SD, as % of vehicle-control signal; activation over 3SD threshold, % at 10 µM; actives 28% (n = 1,200); AID 2283, 2010;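 active = fluorescence ratio rise of at least 3 SD of vehicle wells above their mean, in both replicate wells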;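 also: 0% = vehicle mean plus 3 SD and 100% = vehicle minus unstimulated blank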
KCNQ2 pot confirm – rat KCNQ2 channel potentiators, confirmation, cell-based, CHO, FluxOR thallium flux, duplicate. actives 68% (n = 1,200). AID 2287, 2010. potentiation, less the hit threshold, % at 10 µM. CHO-KCNQ2 cells, FluxOR thallium flux fluorescence. shares compounds with KCNQ2 enhance;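 active = fluorescence ratio rising 3 SD or more over the vehicle control mean in both replicates, plus primary screen hit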;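 also: peak minus minimum thallium fluorescence divided by baseline after K/Tl stimulus; 0% = vehicle mean plus 3 SD and 100% = vehicle minus unstimulated blank difference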
Kir21 spec – mouse Kir2.1 channel activation off-target, confirmation, selectivity assay for KCNQ2 potentiator project, cell-based, HEK293, FluxOR thallium flux. shares compounds with KCNQ2 enhance. HEK293 Kir2.1, FluxOR thallium flux fluorescence. activity over 3SD threshold, % at 10 µM. actives 2% (n = 1,200);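 active = fluorescence ratio rise of at least 3 SD above the vehicle-control mean, seen in both replicates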;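 also: 0% = vehicle mean plus 3 SD and 100% = vehicle minus no-stimulus blank window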
KCNQ2 W236L MoA – potentiators of retigabine-insensitive KCNQ2 W236L, mechanism study for KCNQ2 potentiator project, cell-based, rat KCNQ2 W236L, CHO, automated patch clamp. shares compounds with KCNQ2 enhance. automated patch clamp current. current increase over 3SD of negative controls (%), stronger effect = higher value, % at 25 µM. actives 10% (n = 940). AID 2558, 2010;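 active = current increase at least 3 SD of the untreated controls above them in both duplicate recordings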
Target sequence (O88943 whole entry W236L, looked up): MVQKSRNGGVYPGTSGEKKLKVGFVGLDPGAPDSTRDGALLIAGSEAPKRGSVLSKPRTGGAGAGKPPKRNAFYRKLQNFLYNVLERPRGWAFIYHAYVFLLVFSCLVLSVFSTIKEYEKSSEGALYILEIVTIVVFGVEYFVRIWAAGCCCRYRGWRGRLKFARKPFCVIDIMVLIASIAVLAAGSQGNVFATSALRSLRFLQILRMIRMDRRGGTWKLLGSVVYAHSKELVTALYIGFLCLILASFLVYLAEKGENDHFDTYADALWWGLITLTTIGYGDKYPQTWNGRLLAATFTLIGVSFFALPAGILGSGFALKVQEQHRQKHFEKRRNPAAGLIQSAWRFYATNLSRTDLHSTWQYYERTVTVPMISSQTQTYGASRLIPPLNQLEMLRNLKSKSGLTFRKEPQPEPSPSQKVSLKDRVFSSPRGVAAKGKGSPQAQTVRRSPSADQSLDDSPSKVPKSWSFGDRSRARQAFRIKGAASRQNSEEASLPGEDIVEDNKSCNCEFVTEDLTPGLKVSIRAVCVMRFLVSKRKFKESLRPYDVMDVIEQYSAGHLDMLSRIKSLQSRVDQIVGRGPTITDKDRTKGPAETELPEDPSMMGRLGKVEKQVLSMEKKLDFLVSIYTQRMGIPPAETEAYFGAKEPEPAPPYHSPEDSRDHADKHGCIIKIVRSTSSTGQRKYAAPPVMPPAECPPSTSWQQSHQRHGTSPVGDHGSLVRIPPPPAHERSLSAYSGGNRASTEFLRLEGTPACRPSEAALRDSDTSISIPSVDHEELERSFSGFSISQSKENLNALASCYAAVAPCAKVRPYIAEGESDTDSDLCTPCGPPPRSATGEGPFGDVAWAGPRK
* = called active by the depositor; i = inactive; nt = no result shown; + = active, no number.

SMILES | KCNQ2 enhance | KCNQ2 block | Kir21 conf inh | HEK293 ctr | others
Cc1ccc(CC(=O)NC(C)CCc2ccccc2)cc1 (configuration not stated) | nt | i | nt | nt
Cc1ccc(C(c2nnnn2Cc2ccccc2)N2CCN(Cc3ccccc3)CC2)cc1 (configuration not stated) | nt | i | nt | nt
OCC1(CCc2ccccc2)CCCN(CCCC(F)(F)F)C1 (configuration not stated) | nt | i | nt | nt
COC(=O)CN1C(=O)Nc2ccc(Br)cc2C1c1ccccc1Cl (configuration not stated) | 15* | i | i | i | CHO-K1 ctr=-14;KCNQ1 pot spec=+;KCNQ2 pot confirm=38*;Kir21 spec=-37;KCNQ2 W236L MoA=6.9%*
Cc1ccc(-c2cc(C(=O)N/N=C/c3c(C)nn(C)c3C)c3ccccc3n2)c(C)c1 | nt | i | nt | nt
Cc1ccc(CNC(=O)c2ccc3c(=O)[nH]c4c(C(=O)NCC5CCCO5)sc(=S)n4c3c2)cc1 (configuration not stated) | nt | i | nt | nt
Cc1ccc(N(CC(=O)Nc2ccc(Br)c(C)c2)S(=O)(=O)c2c(C)[nH]c(=O)[nH]c2=O)cc1 | 3.6 | i | nt | nt
Cc1cccc(NC(=O)C(=O)NNC(=O)c2ccc(C(C)(C)C)cc2)c1 | 16* | i | i | i | CHO-K1 ctr=22*;KCNQ1 pot spec=4.1*;KCNQ2 pot confirm=44*;Kir21 spec=-31;KCNQ2 W236L MoA=i
NS(=O)(=O)c1ccc(NC(=O)COC(=O)c2cnccn2)cc1 | nt | i | nt | nt
CC(NCc1cc(Br)ccc1OCC(=O)NCc1ccccc1)c1ccccc1 (configuration not stated) | nt | i | 43%* | i
COCCCn1c(=S)[nH]c2sc3c(c2c1=O)CCCS3 | 7.2* | i | i | 285%* | CHO-K1 ctr=-31;KCNQ1 pot spec=47*;KCNQ2 pot confirm=24*;Kir21 spec=-28;KCNQ2 W236L MoA=i
Cc1ccc(-c2nc(NC(=O)c3cc(C(C)(C)C)nn3C)sc2C)cc1Cl | nt | i | nt | nt
O=C(N/N=C/c1ccc(-c2ccc(S(=O)(=O)Nc3ncccn3)cc2)o1)c1cc2ccccc2cc1O | 5.5* | i | i | i | CHO-K1 ctr=-2;KCNQ1 pot spec=-30;KCNQ2 pot confirm=-7;Kir21 spec=-16
CC(C)n1nc(C(=O)Nc2ccccc2N2CCOCC2)c2ccccc2c1=O | nt | i | nt | nt
COc1ccc(C(=O)Cn2c(=N)n(C)c3ccccc32)cc1 | nt | i | nt | nt
CCCCCc1cc(=O)[nH]c(=S)[nH]1 | 0.07 | i | nt | nt
O=C(COc1ccc(C(=O)NCC2CCCO2)cc1)Nc1cccc(C(F)(F)F)c1 (configuration not stated) | nt | i | nt | nt
CCCOc1ccc(C(=O)NNC(=S)NC(=O)c2ccccc2)cc1 | 20* | i | i | i | CHO-K1 ctr=-5;KCNQ1 pot spec=3.3*;KCNQ2 pot confirm=-18;Kir21 spec=-29
CN(C(=O)c1ccc(Br)o1)C1CCCCC1 | nt | i | nt | nt
COc1ccc(N2C(=O)NC(NS(=O)(=O)c3ccc(NC(C)=O)cc3)(C(F)(F)F)C2=O)cc1 (configuration not stated) | 0.46 | i | nt | nt
Oc1c(Cl)cc(Cl)c2cccnc12 | 7.8* | i | i | 176%* | CHO-K1 ctr=-12;KCNQ1 pot spec=-15;KCNQ2 pot confirm=11*;Kir21 spec=-12;KCNQ2 W236L MoA=i
COc1ccc(C[C@H]2CN3C(=NC[C@@H]3C(C)C)N2CCNC(=O)CCC2CCCCC2)cc1 | nt | i | 64%* | i
Cc1ccc(C2=NOC(C)(c3nnc(-c4ccc(Cl)cc4)o3)C2)cc1 (configuration not stated) | nt | i | nt | nt
COC(=O)C1=C(C(=O)OC)SC(=C2C(=S)C(C)(C)N(C(=O)CC(C)C)c3ccccc32)S1 | nt | i | nt | nt
Cc1ccc(C(=O)Nc2nc(C(C)(C)C)cs2)s1 | 6.6* | i | i | i | CHO-K1 ctr=18*;KCNQ1 pot spec=-5;KCNQ2 pot confirm=0;Kir21 spec=-18;KCNQ2 W236L MoA=i
SMILES | KCNQ2 enhance | KCNQ2 block | Kir21 conf inh | HEK293 ctr | others
CCn1c(SCc2cccc(C)c2)nnc1-c1ccccc1 | nt | i | 57%* | i
Cc1cc(C(F)(F)F)nc(SCC(=O)Nc2ccccc2)n1 | 0.13 | i | nt | nt
COc1ccc(S(=O)(=O)Nc2ccc(N3CCOCC3)cc2)cc1 | 0.52 | i | nt | nt
O=C(N/N=C1/C(=O)c2cccc3cccc1c23)c1ccc(Cl)cc1 | 10* | i | i | 213%* | CHO-K1 ctr=46*;KCNQ1 pot spec=37*;KCNQ2 pot confirm=14*;Kir21 spec=-28;KCNQ2 W236L MoA=i
CCN1C(=NCC(C)C)N[C@@H](c2cccc(F)c2)C(C(=O)OC)=C1C | nt | i | nt | nt
CC(=O)Oc1ccc(-c2cc3c(OC(C)=O)cc(OC(C)=O)cc3oc2=O)cc1 | nt | i | nt | nt
Cc1cc(C)nc(NCC(O)CNc2ccccc2C)n1 (configuration not stated) | 0.82 | i | nt | nt
O=C(COc1cc2oc(=O)c3c(c2cc1Cl)CCC3)NCc1ccccn1 | nt | i | nt | nt
N#C/C(=C/c1ccc(N2CCCCCC2)o1)c1cccc(F)c1 | nt | i | nt | nt
N=c1c2c(-c3ccccc3)c(-c3ccccc3)n(Cc3ccco3)c2ncn1Cc1ccco1 | -6.9 | -6.9* | 54%* | i
CCn1cc(CNCc2cn(C)nc2-c2ccc(C3CCCCC3)cc2)cn1 | nt | i | nt | nt
Cc1cc(C)nc(NN2C(=O)/C(=C/c3ccc(O)cc3)SC2=S)n1 | nt | i | nt | nt
CCn1cc(CN2CCC(n3nccc3NC(=O)CCOc3ccccc3)CC2)c(C)n1 | nt | i | nt | nt
CC(C)=CCc1c(O)c(CC=C(C)C)c2c(c1O)C(=O)CC(c1ccc(O)cc1)O2 (configuration not stated) | nt | i | nt | nt
OCOCCCn1c(C2CCCN2c2nc(-c3ccc(F)cc3)cs2)nc2cc(Cl)c(N3CCCCC3)cc21 (configuration not stated) | 6.9* | i | i | i | CHO-K1 ctr=58*;KCNQ1 pot spec=-18;KCNQ2 pot confirm=-4;Kir21 spec=-24
N=c1c2c(-c3ccccc3)c(-c3ccccc3)n(Cc3ccco3)c2ncn1Cc1ccccc1 | -5.9 | -5.9* | 65%* | i
C=CCn1c(COc2ccc(F)cc2)nnc1SCC(=O)NC1CC1 | nt | i | nt | nt
